The results in this text go back to PubChem BioAssay (Tox21).

Records with an inconclusive call do not appear. The source made the active and inactive calls. Unless noted, calls follow the shape of the dose curve; as a rule, active = well fitted curve in the direction sought with a large enough effect in the repeat runs; inconclusive = weak or mixed curves; inactive = no such curve, though single readings can be large; an effect the other way counts as inactive or inconclusive.

Test [1] in a line: qHTS assay to identify small molecule agonists of the peroxisome proliferator-activated receptor delta (PPARd) signaling pathway - cell viability counter screen (AID 743211). Also: nearly all actives have a fitted effect of over 55% in size. The procedure, abridged: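 HEK293H PPARd-bla, 3000 cells/well; 5 h preincubation 37C/5% CO2; cpd in DMSO, 17 h 37C; B/G FRET substrate 2 h RT; CellTiter-Glo 30 min RT, luminescence.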
Background: qHTS replaces the single test concentration by a dilution series.

Test [2] concerns the target Peroxisome proliferator-activated receptor delta (Homo sapiens) (UniProt Q03181). Description: qHTS assay to identify small molecule agonists of the peroxisome proliferator-activated receptor delta (PPARd) signaling pathway (AID 743212; calls by dose curve). The procedure, abridged:
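Tox21 library screened in GeneBLAzer PPARd UAS-bla HEK293H cells. After compound treatment at 37 C, a FRET-based beta-lactamase substrate was applied for 2 h and fluorescence recorded.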

Test [3] is described as follows: qHTS assay to identify small molecule antagonists of the peroxisome proliferator-activated receptor delta (PPARd) signaling pathway - cell viability counter screen (AID 743213). Also: nearly all actives have a fitted effect of over 50% in size. Also: potency is read from the fitted curve at half-maximal effect. In a few lines:
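PPARd-bla HEK293H cells (3000/well) got compound plus 300 nM L165041 agonist for 17 h at 37 C. Viability in the same wells came from CellTiter-Glo luminescence after 30 min at room temperature.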

In test [4] the target is Peroxisome proliferator-activated receptor delta (Homo sapiens) (UniProt Q03181). Kind of test: qHTS assay to identify small molecule antagonists of the peroxisome proliferator-activated receptor delta (PPARd) signaling pathway (AID 743215; active = well fitted inhibition curve with a large enough effect in the signal ratio in the repeat runs, not every such curve was filed as active; the % refers to the signal ratio;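 also: cells stimulated with agonist L165041 at 300 nM final during compound exposure; series mostly up to about 62 µM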). The procedure, abridged:
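Here, a reporter line (HEK293H, beta-lactamase under a UAS) measures PPARd signaling. Compounds are tested against agonist L165041 at 300 nM final concentration over 17 h at 37 C, with fluorescence read after substrate.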

A short description of test [5]: qHTS assay to identify small molecule agonists of the farnesoid-X-receptor (FXR) signaling pathway - cell viability counter screen (AID 743218). Also: nearly all actives have a fitted effect of over 45% in size. The procedure, abridged: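 Quantitative HTS counter screen measuring ATP-based viability via CellTiter-Glo luminescence in HEK 293T cells carrying a UAS-driven beta-lactamase reporter, after 16 h compound exposure at 37 C.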

A short description of test [6]: qHTS assay to identify small molecule antagonists of the farnesoid-X-receptor (FXR) signaling pathway - cell viability counter screen (AID 743221; active = well fitted cell-killing curve with a large enough effect in the repeat runs, not every such curve was filed as active; also: nearly all actives have a fitted effect of over 50% in size). In a few lines: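 Luminescence from CellTiter-Glo measures cytotoxicity in GeneBLAzer FXR-UAS-bla HEK 293T cells. Cells were exposed to compounds with 50 uM chenodeoxycholic acid (final) for 16 h at 37 C, in wells also used for the reporter readout.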

Test [7] concerns the target Vitamin D3 receptor (Homo sapiens) (UniProt P11473). Description: qHTS assay to identify small molecule agonists of the vitamin D receptor (VDR) signaling pathway (AID 743222; calls by dose curve). The procedure, abridged:
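Tox21 cell reporter format: VDR-bla line, 16 h compound exposure in 5% CO2 at 37C, then fluorescence intensity after 2 h with LiveBLAzer B/G FRET substrate.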

For test [8] the target is unchanged. Description: qHTS assay to identify small molecule antagonists of the vitamin D receptor (VDR) signaling pathway (AID 743223; active = well fitted inhibition curve with a large enough effect in the signal ratio in the repeat runs, not every such curve was filed as active; the % refers to the signal ratio). In a few lines: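 Antagonist mode uses 1alpha,25-dihydroxyvitamin D3 at 3 nM final as stimulus. VDR-bla cells receive compounds in DMSO, incubate 16 h at 37C, then a beta-lactamase FRET substrate for 2 h at room temperature before fluorescence measurement.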

Test [9] is described as follows: qHTS assay to identify small molecule agonists of the vitamin D receptor (VDR) signaling pathway - cell viability counter screen (AID 743224). Also: series mostly up to about 63 µM; nearly all actives have a fitted effect of over 50% in size. The procedure, abridged: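 CellTiter-Glo viability readout on VDR-bla cells, measured after 16 h of compound treatment at 37C in the same wells.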
Test [10] in a line: qHTS assay to identify small molecule antagonists of the vitamin D receptor (VDR) signaling pathway - cell viability counter screen (AID 743225). Also: nearly all actives have a fitted effect of over 50% in size. The procedure, abridged: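 Read-out: CellTiter-Glo luminescence measured 30 min after reagent addition at room temperature. Cells were VDR-bla HEK 293T exposed 16 h at 37C, 5% CO2, to compound with 3 nM final calcitriol agonist.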
Test [11] is described as follows: qHTS assay to identify small molecule agonists of the NFkB signaling pathway - cell viability counter screen (AID 1159515; calls by dose curve; also: nearly all actives have a fitted effect of over 55% in size; also: potency is read from the fitted curve at half-maximal effect). The procedure, abridged: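 Tox21 library compounds were tested for cytotoxicity against NFkB-bla ME-180 cells during a 5 hr exposure at 37 C. CellTiter-Glo luminescence served as the viability read-out.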
A short description of test [12]: qHTS assay to identify small molecule agonists of the endoplasmic reticulum stress response signaling pathway (AID 1159516; active = well fitted activation curve with a large enough effect in the signal ratio in the repeat runs, not every such curve was filed as active; the % refers to the signal ratio). The procedure, abridged: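 Fluorescence at 460 and 530 nm (405 nm excitation) reports beta-lactamase from an ER stress response element in HeLa cells treated 5 hr at 37 C.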
The nature of test [13]: qHTS assay to identify small molecule antagonists of the retinoid-related orphan receptor gamma (ROR-gamma) signaling pathway - cell viability counter screen (AID 1159520). Also: nearly all actives have a fitted effect of over 50% in size. The procedure, abridged: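 Tet-on ROR gamma CHO cells were given compounds for 2 hr, then doxycycline hyclate at 1 uM final, and incubated 16 hr at 37 C. Viability was measured as ATP content by CellTiter-Glo luminescence.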

Test [14] in a line: qHTS assay to identify small molecule agonists of the AP-1 signaling pathway - cell viability counter screen (AID 1159525; calls by dose curve; also: nearly all actives have a fitted effect of over 55% in size; also: potency is read from the fitted curve at half-maximal effect). In a few lines:
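Same-well cytotoxicity counter screen of the Tox21 10K library in ME-180 cells. The readout is ATP-dependent luminescence after 5 h compound treatment. Data are normalised to DMSO and tetra n-octyl ammonium bromide controls.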

Test [15] can be described thus: qHTS assay to identify small molecule agonists of the AP-1 signaling pathway (AID 1159526; calls by dose curve).
The target in test [16] is Retinoic acid receptor RXR-alpha (Homo sapiens) (UniProt P19793). Description: qHTS assay to identify small molecule agonists of the RXR signaling pathway (AID 1159527; calls by dose curve; also: nearly all actives have a fitted effect of over 35% in size). In a few lines: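 Read-out: beta-lactamase FRET ratio (405 nm excitation, 460 and 530 nm emission) after 2 hr substrate loading at room temperature. Cells were RXR-alpha-UAS-bla HEK 293T treated with compounds for 16 hr in 2% charcoal-stripped FBS medium.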
Chain of Retinoic acid receptor RXR-alpha (Homo sapiens) (P19793 whole entry, looked up): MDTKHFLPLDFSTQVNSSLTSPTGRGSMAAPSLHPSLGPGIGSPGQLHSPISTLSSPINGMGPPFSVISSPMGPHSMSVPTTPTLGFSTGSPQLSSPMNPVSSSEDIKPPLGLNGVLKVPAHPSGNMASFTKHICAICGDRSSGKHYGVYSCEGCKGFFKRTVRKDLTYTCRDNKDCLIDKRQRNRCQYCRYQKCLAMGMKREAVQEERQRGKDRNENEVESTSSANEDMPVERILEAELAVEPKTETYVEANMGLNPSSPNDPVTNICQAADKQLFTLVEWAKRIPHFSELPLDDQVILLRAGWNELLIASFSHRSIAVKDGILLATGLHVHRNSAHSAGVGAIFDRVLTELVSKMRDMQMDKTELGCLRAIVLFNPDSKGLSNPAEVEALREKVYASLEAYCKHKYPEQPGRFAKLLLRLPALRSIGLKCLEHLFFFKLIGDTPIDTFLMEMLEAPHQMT

Test [17] has as its target Bile acid receptor (Homo sapiens) (UniProt Q96RI1). Description: qHTS assay to identify small molecule antagonists of the farnesoid-X-receptor (FXR) signaling pathway (AID 743217; active = well fitted inhibition curve with a large enough effect in the signal ratio in the repeat runs, not every such curve was filed as active; the % refers to the signal ratio). In a few lines:
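Test compounds are pin-transferred onto FXR-bla HEK 293T cells, then chenodeoxycholic acid is added at 50 uM final. After 16 h at 37 °C, LiveBLAzer B/G substrate is applied for 2 h at room temperature and fluorescence read.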

For test [18] the target is unchanged. Description: qHTS assay to identify small molecule agonists of the farnesoid-X-receptor (FXR) signaling pathway (AID 743220; active = well fitted activation curve with a large enough effect in the signal ratio in the repeat runs, not every such curve was filed as active; the % refers to the signal ratio). The procedure, abridged: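 FXR-UAS-bla HEK 293T cells carrying a UAS-driven beta-lactamase reporter were plated for 5 h at 37C/5% CO2, then exposed to DMSO-dissolved Tox21 10K compounds for 16 h at 37C. A LiveBLAzer B/G FRET substrate was loaded for 2 h at room temperature before fluorescence reading.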

Test [19] is described as follows: qHTS assay to identify small molecule agonists of the endoplasmic reticulum stress response signaling pathway - cell viability counter screen (AID 1159517; calls by dose curve). The procedure, abridged: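 In parallel with the ESRE reporter read, cytotoxicity was scored by CellTiter-Glo luminescence (30 min, room temperature) on HeLa ESRE-bla cells dosed for 5 hr.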
The target in test [20] is Nuclear receptor ROR-gamma (Homo sapiens) (UniProt P51449). Description: qHTS assay to identify small molecule antagonists of the retinoid-related orphan receptor gamma (ROR-gamma) signaling pathway (AID 1159521; also: nearly all actives have a fitted effect of over 50% in size; also: potency is read from the fitted curve at half-maximal effect). In a few lines: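 CHO Tet-on RORγ, RORE-luc reporter. Cpd 2 h pre-incubation, then dox hyclate 1 uM final, 16 h, 37 C/5% CO2. ONE-Glo luminescence; decrease = antagonist.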

Chain of Peroxisome proliferator-activated receptor delta (Homo sapiens) (Q03181 whole entry, looked up): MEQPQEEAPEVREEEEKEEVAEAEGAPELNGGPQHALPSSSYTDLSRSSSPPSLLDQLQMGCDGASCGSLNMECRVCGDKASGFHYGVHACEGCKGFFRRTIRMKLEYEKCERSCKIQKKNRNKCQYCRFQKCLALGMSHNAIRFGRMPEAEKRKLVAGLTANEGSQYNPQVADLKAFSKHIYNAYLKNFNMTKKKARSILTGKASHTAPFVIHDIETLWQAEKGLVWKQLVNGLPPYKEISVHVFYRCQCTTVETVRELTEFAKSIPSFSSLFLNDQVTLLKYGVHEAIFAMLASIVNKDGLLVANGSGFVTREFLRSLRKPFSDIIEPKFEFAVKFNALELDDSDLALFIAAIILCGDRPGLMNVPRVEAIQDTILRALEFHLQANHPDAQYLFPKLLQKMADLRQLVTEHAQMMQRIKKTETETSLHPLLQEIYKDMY
Chain of Bile acid receptor (Homo sapiens) (Q96RI1 whole entry, looked up): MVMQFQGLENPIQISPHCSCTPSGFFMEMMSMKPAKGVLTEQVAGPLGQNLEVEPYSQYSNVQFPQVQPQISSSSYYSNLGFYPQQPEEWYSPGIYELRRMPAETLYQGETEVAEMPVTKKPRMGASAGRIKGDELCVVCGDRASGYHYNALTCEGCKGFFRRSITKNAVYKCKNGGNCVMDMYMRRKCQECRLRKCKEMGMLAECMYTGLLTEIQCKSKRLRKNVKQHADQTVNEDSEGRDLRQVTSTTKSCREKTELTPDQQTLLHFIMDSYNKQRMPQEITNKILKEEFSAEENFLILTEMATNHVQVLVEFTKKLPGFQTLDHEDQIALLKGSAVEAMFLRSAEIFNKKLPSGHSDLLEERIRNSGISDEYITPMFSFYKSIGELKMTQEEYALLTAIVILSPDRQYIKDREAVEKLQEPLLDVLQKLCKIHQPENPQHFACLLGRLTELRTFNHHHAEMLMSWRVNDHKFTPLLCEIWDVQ
Chain of Vitamin D3 receptor (Homo sapiens) (P11473 whole entry, looked up): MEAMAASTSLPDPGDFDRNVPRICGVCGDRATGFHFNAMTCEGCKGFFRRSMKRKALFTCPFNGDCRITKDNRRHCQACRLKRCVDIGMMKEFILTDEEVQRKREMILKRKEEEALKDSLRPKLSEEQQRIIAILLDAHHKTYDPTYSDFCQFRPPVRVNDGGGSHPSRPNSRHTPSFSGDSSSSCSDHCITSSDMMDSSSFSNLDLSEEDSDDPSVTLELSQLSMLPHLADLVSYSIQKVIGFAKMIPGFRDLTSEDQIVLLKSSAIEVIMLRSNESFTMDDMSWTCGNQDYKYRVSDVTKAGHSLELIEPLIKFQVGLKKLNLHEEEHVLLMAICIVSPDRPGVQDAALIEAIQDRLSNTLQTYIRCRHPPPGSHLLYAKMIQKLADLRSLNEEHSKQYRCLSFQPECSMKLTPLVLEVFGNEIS

Take `COCCC#N`: the Potency entry in test [1], in test [2], in test [3], in [4], in test [5] and in test [6] was “inactive” in each case. The Potency entry in [7], in test [8], in [9], in test [10], in [11] and in test [12] was “inactive” in each case. Also, the Potency result in test [13], in test [14], in test [15] and in test [16] was “inactive” each time.

For the molecule `COP(=S)(OC)Oc1ccc([N+](=O)[O-])c(C)c1`, the Potency result in test [1], in test [2], in [3], in [4], in [17] and in test [5] was “inactive” in each case. Further, the Potency entry in test [18], in test [6], in test [8], in test [9], in test [10] and in test [11] was “inactive” each time. Moreover, the Potency result in [19], in test [13], in test [20], in test [14], in test [15] and in test [16] was “inactive” in each case.

Regarding `O=C(NC(=O)c1ccccc1Cl)Nc1ccc(OC(F)(F)F)cc1`, the Potency result in [1], in test [2], in [3], in [5], in test [18] and in test [6] was “inactive” throughout. Besides, the Potency entry in [7], in [8], in test [9], in [10], in test [11] and in test [19] was “inactive” in each case. In addition, the Potency entry in test [13], in test [20], in test [14] and in test [15] was “inactive” each time.

For the molecule `CSC1=N[C@@](C)(c2ccccc2)C(=O)N1Nc1ccccc1`, the Potency result in test [1], in [2], in [3], in test [18], in [6] and in [7] was “inactive” each time. The Potency entry in test [8], in test [11], in [12], in test [14] and in test [15] was “inactive” each time. Further, the Potency in [20] was 10.9 µM (active).

As to `COC(=O)/C=C(\C)OP(=O)(OC)OC`, the Potency result in test [1], in [2], in test [5], in [18], in [6] and in test [7] was “inactive” throughout. For the same molecule, the Potency entry in test [8], in test [9], in test [10], in [11], in test [19] and in [13] was “inactive” each time. Besides, the Potency entry in test [20], in test [14], in [15] and in [16] was “inactive” each time.

In the case of `COc1nc(C)nc(NC(=O)NS(=O)(=O)c2ccccc2Cl)n1`, the Potency entry in test [1], in test [3], in [5], in test [6], in test [7] and in [8] was “inactive” each time. In addition, the Potency entry in [9], in test [10], in test [11], in test [12], in test [13] and in test [14] was “inactive” each time. Also, the Potency entry in test [15] and in test [16] was “inactive” throughout.

`N#CCCl`: the Potency entry in test [1], in test [17], in [5], in [18], in [6] and in test [7] was “inactive” in each case. Also, the Potency entry in [8], in test [9], in test [10], in test [11], in [12] and in test [13] was “inactive” in each case. Also, the Potency result in test [20], in test [14] and in [15] was “inactive” each time.

Take `CCCCCON=O`: the Potency result in test [1], in test [2], in test [3], in [5], in test [6] and in test [7] was “inactive” each time. Also, the Potency result in test [8], in test [9], in test [10], in test [11], in test [12] and in [13] was “inactive” in each case. For the same molecule, the Potency result in test [14], in [15] and in test [16] was “inactive” throughout.

Turning to `Cc1cnc2c(C(=O)O)c(Cl)ccc2c1`, the Potency result in test [1], in test [17], in test [5], in [6], in test [10] and in test [11] was “inactive” each time. The Potency result in test [12], in [14], in [15] and in test [16] was “inactive” throughout.

`COc1ccc2c3c1O[C@H]1[C@H](O)CC[C@H]4[C@@H](C2)N(C)CC[C@@]341`: the Potency result in test [1], in [2], in test [3], in test [4], in [5] and in test [6] was “inactive” throughout. The Potency entry in test [9], in test [10], in [11], in [12], in test [14] and in [15] was “inactive” in each case.

Take `CCOP(=S)(OCC)SC(CCl)N1C(=O)c2ccccc2C1=O` (configuration not stated): the Potency entry in [1], in test [2], in test [6], in [7], in [9] and in [10] was “inactive” in each case. For the same molecule, the Potency entry in test [11], in test [12], in [13], in test [20], in test [14] and in test [15] was “inactive” each time.

`Cc1cc(C2CC2)nc(Nc2ccccc2)n1`: the Potency entry in [5], in [6], in [7], in test [10], in test [11] and in test [12] was “inactive” throughout. Further, the Potency entry in [20] was “inactive”.

Consider `Nc1ccccc1-c1ccccc1`, for which the Potency entry in [1], in test [6], in [7], in test [9], in test [10] and in test [11] was “inactive” in each case. The Potency result in [12], in test [13], in test [20], in test [14] and in test [15] was “inactive” throughout.

Regarding `C[C@]12Cc3cn[nH]c3C[C@@H]1CC[C@@H]1[C@@H]2CC[C@@]2(C)[C@H]1CC[C@]2(C)O`, the Potency is 29.8 µM (active) in test [3], 23.9 µM (active) in [11], 13.3 µM (active) in test [20] and 23.9 µM (active) in [14]. For the same molecule, the Potency result in test [7], in [10], in test [12] and in [13] was “inactive” in each case.

As to `Nc1cc(Cl)ccc1Cl`, the Potency result in [1], in test [2], in test [3], in [4], in test [5] and in test [6] was “inactive” in each case. Besides, the Potency result in [9], in test [10], in test [11], in test [19], in [13] and in [20] was “inactive” each time. In addition, the Potency result in [14], in test [15] and in test [16] was “inactive” in each case.
